# The campaign covered roughly 5,500 compounds. About 2,000 (36%) were called active. Roughly 18% stayed inconclusive and do not appear here. The list shows a part of the results. A number with no mark means an inactive call. Rule as the data show it: active = normalized growth mostly below about 0.91 (no sharp cut-off); inconclusive = no clear call, values can overlap the other calls; inactive = mostly above about 0.92.
# Assay: chemical genetic growth profiling, strain panel (AID 1159580);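 also: tested at 20 µM; growth read once vehicle control cultures reached saturation at 30 °C; 1 = growth at the plate median or of vehicle wells; lower values mean less growth of the strain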
# Conditions: growth OD
# [1] = S. cerevisiae deletion strains, locus YAL013W, strain DEP1, hits give low values
# [2] = S. cerevisiae deletion strains, locus YBR229C, strain ROT2, hits give low values
# [3] = S. cerevisiae deletion strains, locus YDL101C, strain DUN1, hits give low values
# [4] = S. cerevisiae deletion strains, locus YDR150W, strain NUM1, hits give low values
# [5] = S. cerevisiae deletion strains, locus YEL061C, strain CIN8, hits give low values
# [6] = S. cerevisiae deletion strains, locus YGR078C, strain PAC10, hits give low values
# [7] = S. cerevisiae deletion strains, locus YGR229C, strain SMI1, hits give low values
# [8] = S. cerevisiae deletion strains, locus YHR030C, strain SLT2, hits give low values
# [9] = S. cerevisiae deletion strains, locus YHR087W, strain rtc3, hits give low values
# [10] = S. cerevisiae deletion strains, locus YJR043C, strain POL32, hits give low values
# [11] = S. cerevisiae deletion strains, locus YJR075W, strain HOC1, hits give low values
# [12] = S. cerevisiae deletion strains, locus YLR039C, strain RIC1, hits give low values
# [13] = S. cerevisiae deletion strains, locus YLR058C, strain SHM2 (second series), hits give low values
# [14] = S. cerevisiae deletion strains, locus YLR085C, strain ARP6, hits give low values
# [15] = S. cerevisiae deletion strains, locus YLR262C, strain YPT6, hits give low values
# [16] = S. cerevisiae deletion strains, locus YML094W, strain GIM5, hits give low values
# [17] = S. cerevisiae deletion strains, locus YMR219W, strain ESC1, hits give low values
# [18] = S. cerevisiae deletion strains, locus YMR263W, strain SAP30, hits give low values
# [19] = S. cerevisiae deletion strains, locus YNL128W, strain TEP1, hits give low values
# [20] = S. cerevisiae deletion strains, locus YNL153C, strain GIM3, hits give low values
# [21] = S. cerevisiae deletion strains, locus YNL298W, strain CLA4 (second series), hits give low values
# [22] = S. cerevisiae deletion strains, locus YNL322C, strain KRE1, hits give low values
# [23] = S. cerevisiae deletion strains, locus YNR030W, strain Alg12, hits give low values
# [24] = S. cerevisiae deletion strains, locus YPL055C, strain LGE1, hits give low values
# [25] = S. cerevisiae deletion strains, locus YPL241C, strain CIN2, hits give low values
# [26] = S. cerevisiae deletion strains, locus YPR135W, strain CTF4, hits give low values
smiles,measurement,setting,value
CCCCCc1ccc(C(=O)O/N=C\c2c(Cl)cccc2Cl)cc1,normalized growth,[1],0.966
same,normalized growth,[2],0.941
same,normalized growth,"S. cerevisiae deletion strains, locus YCL061C, strain MRC1, hits give low values",0.933
same,normalized growth,[3],1.01
same,normalized growth,"S. cerevisiae deletion strains, locus YDL134C, strain PPH21, hits give low values",0.936
same,normalized growth,[4],1.01
same,normalized growth,[5],0.902 (active)
same,normalized growth,[6],0.959
same,normalized growth,[7],0.929 (active)
same,normalized growth,[8],1.01
same,normalized growth,[9],0.939
same,normalized growth,[10],0.962
same,normalized growth,[11],0.982
same,normalized growth,[12],0.84
same,normalized growth,[13],0.943
same,normalized growth,[14],0.943
same,normalized growth,[15],0.82
same,normalized growth,[16],0.98
same,normalized growth,[17],0.95
same,normalized growth,[18],1.03
same,normalized growth,[19],0.962
same,normalized growth,[20],0.92 (active)
same,normalized growth,[21],0.969
same,normalized growth,[22],0.947
same,normalized growth,[23],0.958
same,normalized growth,"S. cerevisiae deletion strains, locus YOL006C, strain TOP1, hits give low values",0.796
same,normalized growth,[24],0.943
same,normalized growth,[25],0.963
same,normalized growth,[26],1.07
same,normalized growth,"S. cerevisiae strains, strain wild type, hits give low values",0.919
O=[N+]([O-])c1cnc(Sc2n[nH]c(-c3cccs3)n2)s1,normalized growth,[1],0.488 (active)
same,normalized growth,[2],0.258 (active)
same,normalized growth,[3],0.23 (active)
same,normalized growth,[4],0.347 (active)
same,normalized growth,[5],0.612 (active)
same,normalized growth,[6],0.214 (active)
same,normalized growth,[7],0.974
same,normalized growth,[8],0.312 (active)
same,normalized growth,[9],0.377 (active)
same,normalized growth,[10],0.602 (active)
same,normalized growth,[11],0.224 (active)
same,normalized growth,"S. cerevisiae deletion strains, locus YKL190W, strain CNB1, hits give low values",0.715 (active)
same,normalized growth,[12],0.426 (active)
same,normalized growth,[13],0.404 (active)
same,normalized growth,[14],0.152 (active)
same,normalized growth,[15],0.596 (active)
same,normalized growth,[16],0.573 (active)
same,normalized growth,[17],0.35 (active)
same,normalized growth,[18],0.194 (active)
same,normalized growth,[19],0.876 (active)
same,normalized growth,[20],0.215 (active)
same,normalized growth,[21],0.352 (active)
same,normalized growth,[22],0.927 (active)
same,normalized growth,[23],0.508 (active)
same,normalized growth,[24],0.126 (active)
same,normalized growth,[25],0.36 (active)
same,normalized growth,[26],0.319 (active)
N[C@H](C(=O)O)[C@H]1C[C@@H]1C(=O)O,normalized growth,"S. cerevisiae deletion strains, locus YAL040C, strain CLN3, hits give low values",1.11
same,normalized growth,"S. cerevisiae deletion strains, locus YCL061C, strain MRC1 (second series), hits give low values",1.01
same,normalized growth,"S. cerevisiae deletion strains, locus YDR363W, strain ESC2, hits give low values",1.03
same,normalized growth,"S. cerevisiae deletion strains, locus YER002W, strain NOP16, hits give low values",1.01
same,normalized growth,[6],1.02
same,normalized growth,[18],1.01
same,normalized growth,[20],1.02
same,normalized growth,"S. cerevisiae deletion strains, locus YNL175C, strain NOP13, hits give low values",1
same,normalized growth,"S. cerevisiae deletion strains, locus YNL197C, strain WHI3, hits give low values",1.06
same,normalized growth,"S. cerevisiae deletion strains, locus YNL224C, strain SQS1, hits give low values",0.996
same,normalized growth,"S. cerevisiae deletion strains, locus YOR083W, strain WHI5 (second series), hits give low values",1.03
same,normalized growth,[25],1.01
